Compounds with a hit are over-represented: about 1.1% of the library has one in this group of screens.
Eya2 phos inh: blocks the phosphatase activity of human Eya2; O00167; recombinant Eya2, OMFP fluorescence dephosphorylation (OMFP is methylfluorescein phosphate); Potency, µM (titrated, usually from 76.9 µM), for the others: at the top dose activity, negative = inhibition, hits mostly inhibitors; 330,000 compounds, 0.006% hits; also: % is scaled to controls: 0 for no effect and ±100 for the full control effect
Target sequence (O00167 whole entry, looked up): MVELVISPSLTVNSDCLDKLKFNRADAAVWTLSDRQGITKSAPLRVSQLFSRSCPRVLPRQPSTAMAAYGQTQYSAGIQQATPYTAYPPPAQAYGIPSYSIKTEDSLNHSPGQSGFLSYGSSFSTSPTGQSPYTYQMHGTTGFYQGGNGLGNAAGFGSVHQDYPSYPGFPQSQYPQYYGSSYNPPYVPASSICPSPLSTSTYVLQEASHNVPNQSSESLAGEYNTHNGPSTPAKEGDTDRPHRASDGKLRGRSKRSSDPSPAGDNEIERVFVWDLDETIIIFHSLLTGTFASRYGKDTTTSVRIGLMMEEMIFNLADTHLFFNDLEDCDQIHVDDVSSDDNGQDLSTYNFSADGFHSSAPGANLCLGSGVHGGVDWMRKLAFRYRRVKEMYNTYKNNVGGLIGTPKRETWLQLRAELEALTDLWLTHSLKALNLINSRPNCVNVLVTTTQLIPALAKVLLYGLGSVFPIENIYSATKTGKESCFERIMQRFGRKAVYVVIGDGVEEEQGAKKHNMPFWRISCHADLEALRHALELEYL
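Eya2 protein (added as 0.2 uM solution) was preincubated with compound for 10 min at ambient temperature in 50 mM HEPES pH 7.5, 50 mM NaCl, 5 uM MgCl2, 0.05% BSA, 1 mM DTT. OMFP (added at 50 uM) then reacted 10 min; fluorescence read at 485/525 nm.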
USP2a block: blocks human ubiquitin-specific protease USP2a; O75604; USP2 core, Ub-CHOP2 coupled fluorogenic reporter, 485/531; 330,000 compounds, 0.01% hits; Potency, µM (titrated, usually from 38.3 µM), for the others: at the highest dose activity change, negative = inhibition, most hits filed as inhibitors;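 also: plate controls were DMSO wells for no effect and full inhibition by NEM control for full effect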
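Deubiquitinase activity read as fluorescence (485/531 nm) after Ub-CHOP2 cleavage activates the enterokinase reporter on its substrate; USP2 core 10nM, Ub-CHOP2 and substrate 25nM each, 30min compound preincubation then 60min RT; data normalized to NEM, curves fitted.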
ALOX12 inh: inhibitors of human 12S-lipoxygenase ALOX12; purified 12hLO, xylenol orange hydroperoxide absorbance; Potency, µM (titrated, usually from 108 µM), inactives show at the highest dose activity change, negative = inhibition, most hits filed as inhibitors; 580,000 compounds, 1.1% hits; AID 1671190; also: % is scaled to controls: 0 for no effect and ±100 for the full control effect
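Purified human 12hLO (150 nM final) in 25 mM Hepes, 0.01% Triton X-100, pH 7.0 was preincubated 15 min at room temperature with compound. Then 40 uM arachidonic acid was added, 30 min. Hydroperoxide was read by Fe-XO absorbance ratio 573/405 nm.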
TSG101-PTAP inh: blocks PTAP/TSG101 interaction to inhibit HIV-1 budding; Q99816; Fluorescence polarization, FITC-PTAP peptide / Tsg101 binding; Potency, µM (doses to about 115 µM), for inactives: at the top dose activity change, negative = inhibition, usual class: inhibitors; 340,000 tested, under 10 active; active = well fitted inhibition curve with a large enough effect in the main read-out, with a control signal flat, not every such curve was filed as active; inconclusive = small, poorly fitted or top-dose-only effect, or effect the other way, or a change in a side signal; inactive = no such curve, though single readings can be large or run the other way; also: % of control where 0% means no effect
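Tsg101 binding domain (10 uM final) was mixed with compound and a FITC-labeled PTAP peptide (50 nM final) in HEPES pH 7.5 buffer with NaCl, Tween 20, EDTA and TCEP; fluorescence polarization was read after 20 min at r.t.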
* marks the source's active call; other numbers are inactive results; ? = inconclusive; nt = no result given; [ ] = another dose, or the depositor's remark. Unless noted, calls follow the shape of the dose curve; as a rule, active = well fitted curve in the direction sought with a large enough effect; inconclusive = small, poorly fitted or top-dose-only effect, or another doubt; inactive = no such curve, though single readings can be large; an effect the other way counts as inactive or inconclusive. Potency is read from the fitted curve at half-maximal effect.

SMILES | Eya2 phos inh | USP2a block | ALOX12 inh | TSG101-PTAP inh
COc1ccc(CSC(=S)NNc2ccccc2)cc1 | nt | nt | 22µM* | nt
Cc1cccc(OCC2(CNCC3CCCC3)C[C@@H](O)[C@@H](O)C2)n1 (stereo partly specified) | nt | nt | -15%[176 µM] | nt
O=C1N(Cc2cccc(F)c2)CCCN1c1ccc(C(=O)N2CCc3ccccc32)cc1 | nt | nt | -14% | nt
Cc1cc(C(F)(F)F)n2nc(C(=O)O)c(Cl)c2n1 | -3% | 6% | 45µM* | -7%
CCOc1ccc(-c2[nH]ncc2-c2ccc(Br)cc2)c(O)c1 | nt | nt | 28µM* | nt
CCCCCCC1C(C#N)=C(N)OC2=C1C(=O)CCC2 (stereo unspecified) | -24% | 1% | 32µM* | -1%
O=C1NC2(CCN(CC3CCCC3)CC2)Oc2ccccc21 | nt | nt | 25µM* | nt
Cc1ccc(C2CC(=O)N3CN(Cc4ccco4)CSC3=C2C#N)cc1 (stereo unspecified) | -1% | 0% | 6.3µM* | -7%
CC1=C[C@@H](CNCc2ccccc2)[C@H](C(C)C)C[C@H]1Cc1nc2c(C)cccc2[nH]1 | nt | nt | 63µM* | nt
O=C(Nc1cccc2ccccc12)O[C@@H]1CO[C@H]2[C@@H]1OC[C@@H]2NC(=S)Nc1cccc2ccccc12 | nt | nt | 50µM* | nt
COc1ccc(Nc2nc(C)c(NC(=O)c3cccc(C)c3)c(Nc3ccc(OC)cc3)n2)cc1 | nt | nt | 35µM* | nt
CCN(CC#N)CC(=O)NC1(C#N)CCCC1 | nt | nt | -22% | nt
CC(=O)Nc1ccc(S(=O)(=O)NNc2cccc(C)c2)cc1 | 16% | 2% | 2µM* | -2%
Cc1ccc(N2C(=O)[C@@H]3[C@H](C2=O)C2c4ccccc4C=CN2[C@@H]3C(=O)c2ccco2)c(C)c1 (stereo partly specified) | -17% | 2% | 14µM* | -9%
Cc1ccc2c(c1)nc1n2[C@@H](CNCc2ccccc2)COC1 | nt | nt | 1%[176 µM] | nt
O/N=C/c1ccc(-c2cc(Cl)ccc2Cl)o1 | -2% | 1% | -1% | 0%
CC(C)CCNc1nc(C(=O)OCC(=O)NC(=O)NCC(C)C)cs1 | nt | nt | -6% | nt
Cc1ccccc1CN1C(=O)C(C)Sc2ccc(-c3ccco3)cc21 (stereo unspecified) | nt | nt | 16µM* | nt
Cc1nc(CCNC(=O)CC(C)C)no1 | nt | nt | 5% | nt
CCN1/C(=C/c2ccc3cc(C)ccc3[n+]2CC)Sc2cc(C)ccc21 | 51% | 3% | 35µM* | 14%
O=C(c1ccc2c(c1)OCO2)N1CCC(c2nc3c(nnn3Cc3cccc(Cl)c3)c(=O)[nH]2)CC1 | nt | nt | 13µM* | nt
COc1ccc(C(=O)NC(=S)NCc2ccccc2)cc1 | 27% | 1% | 0.71µM* | -2%
CC1(C)CC2(CC(c3ccccc3F)c3cc(Cl)c(O)cc3O2)NC(=S)N1 (stereo unspecified) | 6% | -2% | 32µM* | -3%
CNC(=S)N1CCN(c2c(F)cc3c(=O)c(C(=O)O)cn(C4CC4)c3c2OC)CC1C (stereo unspecified) | 10% | 3% | ? | -6%
CC(C)c1ccc(NC(=S)NN2C(C)CCCC2C)cc1 (stereo unspecified) | -16% | -1% | 28µM* | -7%
SMILES | Eya2 phos inh | USP2a block | ALOX12 inh | TSG101-PTAP inh
CCCS(=O)(=O)Nc1ccc(N2CCCCC2)c(S(=O)(=O)Nc2ccccc2OC)c1 | -23% | 2% | 32µM* | 0%
COc1ccc(CCC(=O)N2CCCCCC2CN2CCC(OC)CC2)cc1 (stereo unspecified) | nt | nt | 33% | nt
COc1ccccc1/C=C/C=C1N=C(/C=C/c2ccc(Cl)cc2)OC/1=O | 3% | 2% | ? | -6%
O=C(CN1CCN(CC(=O)Nc2ccccc2C(=O)c2ccccc2)CC1)Nc1ccc(F)cc1 | nt | nt | -4% | nt
O=C1CC(c2noc(-c3ccc(F)cc3)n2)CN1c1ccc(F)c(Cl)c1 (stereo unspecified) | nt | nt | 19% | nt
CCn1c(SCC(=O)N2c3ccccc3Sc3ccccc32)nnc1-c1ccco1 | -23% | -3% | ? | -6%
CCc1cc(C(c2cccc(OC)c2)N2CCOCC2)c(NC(=O)c2ccccc2)s1 (stereo unspecified) | 4% | 4% | 0% | -7%
O=C(COc1ccccc1)NC[C@H]1Cn2c(-c3ccc(Cl)cc3)cnc2CO1 | nt | nt | 37%[176 µM] | nt
O=C(CSc1ncccc1C(=O)O)NC12CC3CC(CC(C3)C1)C2 | 25% | 3% | 22µM* | 0%
Cc1cc(C)nc(NC(=S)Nc2ccc(F)cc2F)c1 | 1% | 1% | 14% | -2%
Cc1nc2cc(F)ccc2cc1C(=O)N(C)CC1COc2ccccc2O1 (stereo unspecified) | nt | nt | -59% | nt
C=CCOC(=O)C1=C(C)N=C2SC=C(CC(=O)NCC3CC3)N2C1c1cccc(OC)c1OC (stereo unspecified) | nt | nt | 16% | nt
CC(=O)NCCNc1nc(NCc2ccccc2)nc2ccsc12 | nt | nt | -4% | nt
Oc1ccccc1-c1cc(-c2cccnc2)c2cncn2c1 | nt | nt | 7%[176 µM] | nt
O=c1c2c(nc3cc(-c4ccccc4)[nH]n13)CCS2 | -6% | -2% | -9% | -1%
O=C(c1c(O)cc(O)cc1O)C1c2c(cc(O)c3c2O[C@H](c2ccc(O)cc2)[C@@H](O)C3)OC1c1ccc(O)cc1 (stereo partly specified) | 10% | -1% | 25µM* | -2%
CCc1ccc(OCCCCCn2ccnc2)cc1 | 3% | 3% | 1.3µM* | 0%
COc1ccc(S(=O)(=O)N2CCN(c3ncccn3)CC2)cc1OC | 5% | 1% | 35µM* | 1%
COC(=O)c1ccc(OCC(=O)c2ccccc2OC)cc1 | -3% | 9% | 20µM* | -8%
Cc1ccc(S(=O)(=O)NC[C@H]2O[C@@H](CO)[C@@H](O)[C@H]2N2CCN(c3cccc(C(F)(F)F)c3)CC2)cc1 | nt | nt | 16µM* | nt
COc1ccc(CC(=O)N2CCN(C(=O)Cc3ccc(OC)cc3)CC2)cc1 | -19% | 4% | 0% | -9%
S=C1NC2=C(CCc3ccccc32)C(c2ccc(Cl)cc2)N1 (stereo unspecified) | nt | nt | 28µM* | nt
O=C(N/N=C/C(Br)=C/c1ccccc1)C(O)c1ccccc1 (stereo unspecified) | -3% | -1% | 398% | -1%
COCCNc1ncnc2ccc(-c3ccccc3C(F)(F)F)cc12 | nt | nt | 20µM* | nt
Cc1ccc(S(=O)(=O)N2[C@@H](c3ccccc3)C(C(=O)O)=CC[C@H]2c2ccc(Cl)c(Cl)c2)cc1 | -1% | -2% | ? | -1%
SMILES | Eya2 phos inh | USP2a block | ALOX12 inh | TSG101-PTAP inh
FC(F)(F)c1ccc(Cl)c(N/N=C/c2ccccc2Cl)c1 | nt | nt | 35µM* | nt
NC(=O)COc1ccc(/C=C2\C(=O)ON=C2c2ccccc2)cc1 | -11% | 2% | 7.1µM* | -3%
O=C(CSc1ccc(-c2ccco2)nn1)c1ccc(F)cc1 | 1% | 3% | 28µM* | -4%
Cc1ccc(SCCNC(=S)Nc2cc(C)cc(C)c2)cc1 | -32% | 2% | ? | -5%
O=C(Nc1ccc(C(=O)O)cc1)/C(=C\c1ccco1)NC(=O)c1ccccc1 | 11% | 3% | 0% | -1%
CCCCCCCCCCCCCCCC[n+]1ccc(C(N)=O)cc1 | -14% | -1% | 45µM* | -1%
Ic1cn[nH]c1 | nt | nt | -6% | nt
COc1ccc(Nc2cc(C)nc(N3CCN(C(=O)Nc4cc(C)ccc4C)CC3)n2)cc1 | nt | nt | -13% | nt

Screening results (PubChem)
